Test results reported in PubChem BioAssay.
Active and inactive are the calls of the source.

What was measured:
[1] = binders of probe aFSTL3 on microarray, primary screen, stem cell growth factor project, biochemical, small-molecule microarray, fluorescence 635/667 (AID 1064); conditions: higher = more signal;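 further: measures binding of the biotinylated anti-FSTL3 antibody to printed compounds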
[2] = binders from COS7 lysate, DM2A8 probe, primary screen, torsin A project, cell lysate, small-molecule microarray, fluorescence 635/667 (AID 1065); conditions: higher = more signal, COS7 lysate expressing mutant human TOR1A
[3] = binders of probe aFGF2 on microarray, primary screen, stem cell growth factor project, biochemical, small-molecule microarray, fluorescence 635/667 (AID 1067); conditions: higher = more signal;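 further: measures binding of biotinylated aFGF2 protein to printed compounds on slides; z-score merges feature fluorescence and signal-to-noise across triplicate slides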
[4] = binders of probe aFGF10 on microarray, primary screen, stem cell growth factor project, biochemical, small-molecule microarray, fluorescence 635/667 (AID 1071); conditions: higher = more signal;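 further: score merges 667 nm spot intensity and signal to noise from triplicate slides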
[5] = molecular target: Neurogenic locus notch homolog protein 2 (Homo sapiens) (UniProt Q04721); assay: Notch2 binders on small-molecule microarrays, primary screen, biochemical, small-molecule microarray, 635 nm fluorescence, stem cell growth factors (AID 1073); conditions: Notch2 binding, higher = more signal
[6] = molecular target: Pro-neuregulin-1, membrane-bound isoform (Homo sapiens) (UniProt Q02297); assay: NRG1 binders on small-molecule microarrays, primary screen, psychiatric disease protein project, biochemical, small-molecule microarray, fluorescence 635/667 (AID 1075); conditions: NRG1 binding, 635 nm fluorescence, higher = more signal;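 further: score combines 667 nm spot fluorescence with signal to noise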
Sequence of Pro-neuregulin-1, membrane-bound isoform (Homo sapiens) (Q02297 whole entry, looked up, the tested form may be a part, canonical isoform): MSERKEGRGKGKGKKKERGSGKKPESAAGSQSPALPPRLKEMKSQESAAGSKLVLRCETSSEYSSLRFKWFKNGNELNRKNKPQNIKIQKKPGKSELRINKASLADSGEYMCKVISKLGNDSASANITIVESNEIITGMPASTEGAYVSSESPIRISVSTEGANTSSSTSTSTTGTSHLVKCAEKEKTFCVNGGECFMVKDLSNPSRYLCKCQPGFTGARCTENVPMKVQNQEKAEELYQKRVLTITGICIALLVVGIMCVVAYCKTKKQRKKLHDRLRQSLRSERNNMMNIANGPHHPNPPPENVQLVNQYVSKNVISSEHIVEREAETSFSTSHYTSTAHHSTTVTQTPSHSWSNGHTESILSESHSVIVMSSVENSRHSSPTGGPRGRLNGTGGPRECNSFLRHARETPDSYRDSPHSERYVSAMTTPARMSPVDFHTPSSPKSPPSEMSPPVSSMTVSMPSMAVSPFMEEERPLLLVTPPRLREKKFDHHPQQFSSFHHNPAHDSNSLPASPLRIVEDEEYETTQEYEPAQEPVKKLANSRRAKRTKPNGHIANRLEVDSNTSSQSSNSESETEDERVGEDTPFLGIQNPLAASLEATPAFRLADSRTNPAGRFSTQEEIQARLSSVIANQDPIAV

[7] = test system: Neuregulin-1 EGF-like domain; assay: binders of neuregulin-1 EGF-like domain, primary screen, biochemical, small-molecule microarray, 635 nm fluorescence (AID 1081); conditions: small-molecule microarray binding, higher = more signal;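 further: binding of the protein to compounds printed on small-molecule microarray slides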
[8] = FRG1 promoter luciferase signal modulators, primary screen, FRG1 inhibition for FSHD, cell-based, C2C12 myotubes, firefly/Renilla luciferase, luminescence (AID 1084); conditions: higher = more signal, called active from +8 up or from −8 down
[9] = binders of probe aFST on microarray, primary screen, stem cell growth factor project, biochemical, small-molecule microarray, fluorescence 635/667 (AID 1086); conditions: higher = more signal;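 further: score merges 667 nm fluorescence with signal-to-noise of each printed compound spot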
[10] = binders of probe aHhip on microarray, primary screen, stem cell growth factor project, biochemical, small-molecule microarray, fluorescence 635/667 (AID 1087); conditions: higher = more signal;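 further: score merges spot fluorescence at 667nm with spot signal to noise ratio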
[11] = test system: PRMT1 (protein arginine N-methyltransferase 1); assay: PRMT1 binders on small-molecule microarrays, primary screen, biochemical, small-molecule microarray, 635 nm fluorescence (AID 1088); conditions: small-molecule microarray binding, higher = more signal;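 further: binding of Prmt1 protein to compounds spotted on small-molecule microarray slides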
[12] = yeast growth modulation, basal conditions, primary screen, YJM789 clinical isolate, OD600, 24 h (AID 1089);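 further: growth of clinical yeast isolate S. cerevisiae YJM 789 seeded 1000 cells per well; test concentration not given here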; conditions: S. cerevisiae YJM789 growth, higher = more signal, called active from +8 up or from −8 down
[13] = fission yeast growth modulation, primary screen, strain 972, OD600, 24 h, no modulator (AID 1090);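 further: basal condition with compound alone and no growth modifier present; test concentration not given here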; conditions: S. pombe 972 growth, higher = more signal, called active from +8 up or from −8 down
[14] = S. cerevisiae growth modulation with rapamycin, primary screen, strain BY4716, OD600, 96 h (AID 1091); conditions: higher = more signal, called active from +8 up or from −8 down; further: test concentration not given here
[15] = molecular target: Torsin-1A-interacting protein 2 (Homo sapiens) (UniProt Q8NFQ8); assay: LULL1 binders on small-molecule microarray, primary screen, cell lysate, human LULL1 lysate, 635/667 nm fluorescence (AID 1092); conditions: hLULL1 lysate binding, 635 nm fluorescence, higher = more signal;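 further: probe is lysate of COS7 cells overexpressing human LULL1; score merges per-feature 667 nm fluorescence with signal-to-noise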
Sequence of Torsin-1A-interacting protein 2 (Homo sapiens) (Q8NFQ8 whole entry, looked up): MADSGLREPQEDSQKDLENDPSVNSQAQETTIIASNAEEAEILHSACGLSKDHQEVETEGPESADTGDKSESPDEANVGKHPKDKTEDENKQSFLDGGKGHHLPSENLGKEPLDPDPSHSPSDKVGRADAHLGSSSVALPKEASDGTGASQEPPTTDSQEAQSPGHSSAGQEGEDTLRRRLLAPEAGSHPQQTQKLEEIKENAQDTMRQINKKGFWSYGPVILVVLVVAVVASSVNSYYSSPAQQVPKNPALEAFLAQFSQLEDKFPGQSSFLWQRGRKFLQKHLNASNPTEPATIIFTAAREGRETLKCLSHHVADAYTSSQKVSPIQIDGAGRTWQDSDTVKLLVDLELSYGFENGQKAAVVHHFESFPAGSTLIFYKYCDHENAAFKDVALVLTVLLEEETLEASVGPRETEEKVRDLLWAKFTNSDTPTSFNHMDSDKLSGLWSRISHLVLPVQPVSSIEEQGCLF

[16] = E. coli growth modulation, two-sided OD650, primary screen, E. coli filamentation project, strain DRC41, 24 h (AID 1093); conditions: OD650, 24 h, higher = more signal, called active from +8 up or from −8 down;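 further: MC1000 strain lacking acrAB efflux and sulA so SOS filamentation is blocked; test concentration not given here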
[17] = small-molecule microarray binders of probe aLefty2, primary screen, biochemical, biotinylated probe, 635/667 nm fluorescence (AID 1094); conditions: higher = more signal;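 further: score merges spot fluorescence near 667 nm with spot signal-to-noise ratio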
[18] = test system: Noggin (protein binding on small-molecule microarray); assay: Noggin binders on small-molecule microarray, primary screen, biochemical, 635/667 nm fluorescence (AID 1095); conditions: 635 nm fluorescence, higher = more signal;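 further: score merges 667 nm feature fluorescence with signal to noise over triplicate slides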
[19] = molecular target: Neurogenic locus notch homolog protein 3 (Homo sapiens) (UniProt Q9UM47); assay: NOTCH3 binders on small-molecule microarray, primary screen, biochemical, 635/667 nm fluorescence (AID 1096); conditions: NOTCH3 binding, 635 nm fluorescence, higher = more signal
Sequence of Neurogenic locus notch homolog protein 3 (Homo sapiens) (Q9UM47 whole entry, looked up): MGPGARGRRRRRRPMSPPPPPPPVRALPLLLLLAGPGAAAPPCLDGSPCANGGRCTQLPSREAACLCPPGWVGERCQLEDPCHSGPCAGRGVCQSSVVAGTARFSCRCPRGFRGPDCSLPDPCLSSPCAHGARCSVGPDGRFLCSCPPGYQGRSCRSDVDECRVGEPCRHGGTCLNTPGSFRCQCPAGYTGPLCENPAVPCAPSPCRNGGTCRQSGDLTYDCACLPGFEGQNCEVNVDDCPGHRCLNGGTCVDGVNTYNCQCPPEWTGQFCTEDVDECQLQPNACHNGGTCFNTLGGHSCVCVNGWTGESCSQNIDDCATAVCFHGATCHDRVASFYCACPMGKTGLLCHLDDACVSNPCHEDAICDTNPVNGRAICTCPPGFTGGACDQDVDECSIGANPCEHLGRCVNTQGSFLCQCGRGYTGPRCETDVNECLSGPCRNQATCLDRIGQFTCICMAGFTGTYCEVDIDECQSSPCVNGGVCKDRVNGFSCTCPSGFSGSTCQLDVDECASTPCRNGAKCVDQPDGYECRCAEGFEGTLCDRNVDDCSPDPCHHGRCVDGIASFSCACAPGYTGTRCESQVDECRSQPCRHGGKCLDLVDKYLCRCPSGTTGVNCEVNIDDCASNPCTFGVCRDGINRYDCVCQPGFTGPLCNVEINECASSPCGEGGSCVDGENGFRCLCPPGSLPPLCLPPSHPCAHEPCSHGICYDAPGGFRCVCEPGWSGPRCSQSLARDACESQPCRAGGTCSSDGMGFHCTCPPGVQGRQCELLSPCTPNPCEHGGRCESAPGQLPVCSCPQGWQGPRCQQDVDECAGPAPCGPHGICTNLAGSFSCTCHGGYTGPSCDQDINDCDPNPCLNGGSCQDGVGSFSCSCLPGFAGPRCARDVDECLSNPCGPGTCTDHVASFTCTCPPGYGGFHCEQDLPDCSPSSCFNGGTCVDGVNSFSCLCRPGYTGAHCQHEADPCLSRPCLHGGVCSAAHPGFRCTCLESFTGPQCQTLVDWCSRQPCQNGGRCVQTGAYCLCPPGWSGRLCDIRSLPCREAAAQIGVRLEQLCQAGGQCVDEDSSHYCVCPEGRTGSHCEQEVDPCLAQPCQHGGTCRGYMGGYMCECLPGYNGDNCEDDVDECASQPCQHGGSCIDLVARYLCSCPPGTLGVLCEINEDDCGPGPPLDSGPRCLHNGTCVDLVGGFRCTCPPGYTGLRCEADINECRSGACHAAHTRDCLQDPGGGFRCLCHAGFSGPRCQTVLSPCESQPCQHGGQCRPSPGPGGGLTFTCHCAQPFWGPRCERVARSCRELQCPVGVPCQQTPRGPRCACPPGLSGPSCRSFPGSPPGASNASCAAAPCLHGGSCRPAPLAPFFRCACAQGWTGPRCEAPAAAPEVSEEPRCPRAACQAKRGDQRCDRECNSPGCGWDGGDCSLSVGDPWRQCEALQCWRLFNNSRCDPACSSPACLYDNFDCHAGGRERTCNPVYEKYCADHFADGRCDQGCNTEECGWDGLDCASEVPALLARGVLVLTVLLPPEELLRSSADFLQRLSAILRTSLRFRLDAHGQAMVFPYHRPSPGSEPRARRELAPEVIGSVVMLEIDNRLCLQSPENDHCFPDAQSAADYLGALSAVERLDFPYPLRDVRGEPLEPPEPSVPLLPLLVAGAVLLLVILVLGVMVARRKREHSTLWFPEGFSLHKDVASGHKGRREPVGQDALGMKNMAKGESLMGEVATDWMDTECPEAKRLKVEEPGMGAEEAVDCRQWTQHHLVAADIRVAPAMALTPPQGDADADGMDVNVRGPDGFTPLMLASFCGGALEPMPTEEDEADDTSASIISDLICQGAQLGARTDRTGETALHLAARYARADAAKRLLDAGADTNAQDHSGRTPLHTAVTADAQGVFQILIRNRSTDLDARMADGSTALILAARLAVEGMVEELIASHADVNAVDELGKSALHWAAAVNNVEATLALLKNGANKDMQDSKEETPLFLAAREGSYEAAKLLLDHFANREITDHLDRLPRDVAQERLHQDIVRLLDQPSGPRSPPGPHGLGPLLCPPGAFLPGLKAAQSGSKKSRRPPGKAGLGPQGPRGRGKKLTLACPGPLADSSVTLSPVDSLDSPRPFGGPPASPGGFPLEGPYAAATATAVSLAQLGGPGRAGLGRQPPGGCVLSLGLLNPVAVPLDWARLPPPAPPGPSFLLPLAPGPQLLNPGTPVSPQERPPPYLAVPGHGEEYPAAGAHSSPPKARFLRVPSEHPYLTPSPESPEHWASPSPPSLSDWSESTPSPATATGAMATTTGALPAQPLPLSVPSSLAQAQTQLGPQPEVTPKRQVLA

[20] = small-molecule microarray binders of probe aEGFR, primary screen, biochemical, biotinylated probe, 635/667 nm fluorescence (AID 1097); conditions: higher = more signal;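 further: probe is a biotinylated anti-EGFR antibody binding compounds printed on slides; score combines fluorescence near 667 nm and signal to noise of each spot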

Compound	composite z-score [1]	composite z-score [2]	composite z-score [3]	composite z-score [4]	composite z-score [5]	composite z-score [6]	composite z-score [7]	z-score [8]	composite z-score [9]	composite z-score [10]	composite z-score [11]	z-score [12]	z-score [13]	z-score [14]	composite z-score [15]	z-score [16]	composite z-score [17]	composite z-score [18]	composite z-score [19]	composite z-score [20]
COCCOC(=O)N1C(=O)[C@@]2(c3cc(C#CCC(C(=O)OC)C(=O)OC)ccc31)[C@H](c1ccc(OCCO)cc1)N1[C@H](c3ccccc3)[C@H](c3ccccc3)OC(=O)[C@H]1[C@@H]2C(=O)N1CCCCCCC1	3.74	1.64	0.671	0.304	1.37	0.812	1.3	0.562 (inactive)	3.32	3.43	1.56	1.9 (inactive)	0.911 (inactive)	3.67 (inactive)	3.6	1.43 (inactive)	1.68	1.43	1.06	1.03
CCCCC(=C=CC[C@@H](O)c1ccc(OCCO)cc1)C[C@@H](O)c1ccccn1	-0.0136	1.23	-0.0473	0.314	0.0751	0.0517	1.15	-0.838 (inactive)	0.111	0.16	1.02	-0.374 (inactive)	-1.07 (inactive)	-0.689 (inactive)	1.18	0.774 (inactive)	-0.0825	0.888	0.409	-0.0787
CCOC(=O)C1=C[C@@H](C(C)(C)C)N(S(=O)(=O)c2ccc(C)cc2)[C@H]1c1ccccc1Cl	0.284	0.534	0.122	0.624	1.61	1.25	1.14	-2.24 (inactive)	1.07	0.0401	1.53	0.168 (inactive)	2.3 (inactive)	2.15 (inactive)	2.61	-0.766 (inactive)	0.144	0.614	1.05	0.0522
COc1ccc([Si](C)(C)[C@H]2[C@H](CCO)O[C@@]3(C(=O)N(Cc4ccccc4)c4ccc(N(C=O)c5ccccc5)cc43)[C@@H]2C)cc1	-0.317	0.242	-0.103	0.199	0.697	0.929	0.818	-0.919 (inactive)	0.643	-0.0994	1.57	-0.347 (inactive)	1.08 (inactive)	20.3 (active)	1.65	0.773 (inactive)	-0.182	0.513	1.09	-0.0121
COC(=O)C(CC#Cc1ccc2c(c1)[C@]1(C(=O)N2)[C@H](c2ccc(O)cc2)N2[C@H](c3ccccc3)[C@H](c3ccccc3)OC(=O)[C@H]2[C@@H]1C(=O)N1CCc2cc(OC)c(OC)cc2C1)C(=O)OC	-0.312	0.475	-0.0692	0.59	1.07	0.296	1.27	1.63 (inactive)	0.652	-0.0755	1.54	1.39 (inactive)	1.12 (inactive)	0.735 (inactive)	1.59	-0.829 (inactive)	-0.109	0.958	1.05	0.232
CN(C)CCCC[C@@H]1NC(=O)[C@H]2C[C@@H](C(=O)O)[C@@H](c3cccc(OCCO)c3)N2C1=O	0.794	1.13	-0.0238	0.105	0.146	0.212	1.44	6.56 (inactive)	0.547	0.0374	1.4	-0.733 (inactive)	-1.36 (inactive)	0.102 (inactive)	2.1	0.579 (inactive)	0.495	1.19	0.87	0.169
COc1cccc(OC)c1C(=O)O[C@H]1[C@@H]2OC(=O)[C@H](Cc3cccc(Br)c3)C/C=C/C[C@@H](Cc3cccc(Br)c3)C(=O)O[C@H]2[C@@H](OC)O[C@@H]1CO	0.0113	0.94	-0.0262	0.205	0.194	1.28	0.945	-0.199 (inactive)	0.401	0.101	1.4	-0.372 (inactive)	-0.246 (inactive)	0.231 (inactive)	1.08	-1.17 (inactive)	-0.0711	0.8	0.541	-0.0678
O=C1N(Cc2ccccc2)c2ccccc2[C@H]2OC(c3ccc(OCCCO)cc3)=N[C@@]12Cc1ccccc1	0.85	0.205	0.202	0.862	0.45	0.924	1.3	-1.69 (inactive)	1.03	0.115	1.54	-0.915 (inactive)	-0.469 (inactive)	6.52 (inactive)	2.58	-0.905 (inactive)	-0.0058	1.54	1.1	-0.0525
CCCC=C(CCC)[C@@H](NC(=O)c1ccco1)c1ccc(C(=O)OC)cc1	0.0801	0.127	0.209	0.72	1.52	1.65	1.2	0.467 (inactive)	0.594	-0.0507	0.997	1.06 (inactive)	0.113 (inactive)	2.22 (inactive)	3.52	-0.868 (inactive)	0.198	0.678	1.06	-0.15
C[N+](C)(C)CCCCCCNC(=O)[C@H]1C[C@H]2C(=O)NCC(=O)N2[C@H]1c1cccc(OCCO)c1	-0.513	0.44	-0.0316	0.817	-0.0407	0.205	1.27	2.33 (inactive)	-0.393	-0.737	1.22	-0.874 (inactive)	0.198 (inactive)	0.0891 (inactive)	3.07	-0.329 (inactive)	-0.133	1.48	1.12	0.208
[N-]=[N+]=NCc1ccccc1[C@H]1OC(c2ccc(OCCCO)cc2)=N[C@@]1(Cc1ccccc1)C(=O)N1CCOCC1	-0.212	0.768	0.0232	1.15	1.71	1.39	1.21	-0.868 (inactive)	1.8	-0.166	1.46	-2.07 (inactive)	-0.21 (inactive)	-0.0315 (inactive)	3.51	-0.522 (inactive)	0.254	0.316	1.08	0.266
C=CCC(OC(C)=O)[C@@H]1[C@@H](N(Cc2cc3ccccc3o2)C(=O)Cc2ccc(OC)cc2)c2cc(OCCCO)ccc2N1C(=O)Cc1ccc2ccccc2c1 (stereo not given in full)	0.0169	-0.94	-0.0348	-0.377	-0.368	-0.359	0.331	-0.906 (inactive)	0.0598	0.0505	-0.328	0.225 (inactive)	0.232 (inactive)	0.738 (inactive)	0.783	-0.0576 (inactive)	-0.115	-0.507	-1.01	-0.145
Cc1c(NC(=O)/C(C#N)=C/c2ccc(Cl)cc2)c(=O)n(-c2ccccc2)n1C	-0.268	-0.113	-0.0909	0.589	0.746	0.942	1.2	-0.131 (inactive)	0.52	0.0623	0.505	-1.53 (inactive)	-1.57 (inactive)	-0.311 (inactive)	1.55	-0.155 (inactive)	-0.0657	0.532	0.992	-0.153
CCN(CC)c1ccc(N2CC=CC34O[C@@H]5C=CCOC(=O)[C@@H]5[C@H]3C(=O)N(CCO)[C@@H]4C2=O)cc1 (stereo not given in full)	0.73	-0.0324	-0.144	-1.03	-1.51	-0.0687	0.504	0.737 (inactive)	-0.568	-0.353	-0.503	0.907 (inactive)	-1.02 (inactive)	-0.108 (inactive)	0.174	1.47 (inactive)	-0.0041	-1.35	-0.373	-0.334
COC(=O)[C@@]1(CCC(=O)OC(C)(C)C)N=C(c2ccc(OCCCO)cc2)O[C@H]1c1ccccc1CN=[N+]=[N-]	0.0643	-0.13	-0.12	-0.191	-0.066	0.118	0.148	-2.14 (inactive)	-0.04	0.21	0.373	0.0206 (inactive)	0.646 (inactive)	9.66 (active)	1.85	1.08 (inactive)	-0.0963	0.201	0.235	-0.0418
CN(C)CCCNC(=O)[C@@]1(Cc2ccccc2I)c2ccccc2C(=O)N(Cc2ccccc2)[C@H]1c1ccc(CO)cc1	-0.803	-0.451	0.106	1.02	0.647	0.834	1.39	-4.24 (inactive)	0.386	-0.66	1.53	-0.282 (inactive)	-14 (active)	-2.33 (inactive)	3.43	0.207 (inactive)	-0.542	0.557	1.08	0.0054
C=CC[C@@]1(C(=O)O)N=C(c2ccc(OCCCO)cc2)O[C@@H]1c1ccccc1CN=[N+]=[N-]	-0.232	0.334	-0.0518	0.744	0.955	1.79	1.08	4 (inactive)	0.0959	-0.007	0.753	-1.23 (inactive)	-2.27 (inactive)	-1.95 (inactive)	3.34	0.788 (inactive)	0.0806	0.373	0.942	0.0209
COc1ccc(NN2C(C(O)c3ccc(OC)cc3)C=CC3C(=O)N(C4CCCCC4)C(=O)C32)cc1 (stereo not given)	-0.147	0.191	-0.0131	0.467	1.18	1.29	0.978	1.55 (inactive)	0.775	-0.16	1.43	-0.0924 (inactive)	1.01 (inactive)	0.365 (inactive)	2.12	0.0447 (inactive)	0.103	0.157	1.08	0.21
